According to PubChem BioAssay AID1159580 (chemical genetic matrix, 2015):
Screen size: about 5,500 compounds; about 2,000 (36%) were called active. About 18% were inconclusive and are not listed. Rule as the data show it: active = normalized growth mostly below about 0.91 (no sharp cut-off); inconclusive = no clear call, values can overlap the other calls; inactive = mostly above about 0.92. The list shows a part of the results.

Experiment: chemical genetic growth profiling, strain panel (AID 1159580);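 also: tested at 20 µM; growth read once vehicle control cultures reached saturation at 30 °C; 1 = growth at the plate median or of vehicle wells; lower values mean less growth of the strain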
Details: S. cerevisiae deletion strains, growth OD

Measured: normalized growth

NC(=O)c1ccccc1N1CCCCC1
inactive: locus YAL013W, strain DEP1, active compounds read low 1.01 | locus YBR229C, strain ROT2, active compounds read low 0.986 | locus YDL101C, strain DUN1, active compounds read low 0.949 | locus YDR150W, strain NUM1, active compounds read low 0.912 | locus YEL061C, strain CIN8, active compounds read low 1.02 | locus YGR078C, strain PAC10, active compounds read low 0.997 | locus YHR030C, strain SLT2, active compounds read low 0.986 | locus YHR087W, strain rtc3, active compounds read low 1.05 | locus YJL187C, strain SWE1, active compounds read low 1.02 | locus YJR043C, strain POL32, active compounds read low 0.99 | locus YJR075W, strain HOC1, active compounds read low 0.965 | locus YKL190W, strain CNB1, active compounds read low 1.01 | locus YLR039C, strain RIC1, active compounds read low 1.02 | locus YLR058C, strain SHM2 (second series), active compounds read low 1.02 | locus YLR085C, strain ARP6, active compounds read low 1.06 | locus YLR262C, strain YPT6, active compounds read low 1.02 | locus YML094W, strain GIM5, active compounds read low 1.02 | locus YMR219W, strain ESC1, active compounds read low 0.997 | locus YMR263W, strain SAP30, active compounds read low 0.941 | locus YNL128W, strain TEP1, active compounds read low 0.996 | locus YNL153C, strain GIM3, active compounds read low 0.993 | locus YNL298W, strain CLA4 (second series), active compounds read low 0.991 | locus YNL322C, strain KRE1, active compounds read low 0.994 | locus YNR030W, strain Alg12, active compounds read low 1 | locus YOL006C, strain TOP1, active compounds read low 0.991 | locus YPL055C, strain LGE1, active compounds read low 0.998 | locus YPL241C, strain CIN2, active compounds read low 0.994 | locus YPR135W, strain CTF4, active compounds read low 0.907
